{
  "source": "PubChem BioAssay AID1490",
  "about": "(National Center for Advancing Translational Sciences (NCATS), 2009)",
  "note": "The whole screen tested about 310,000 compounds, of which about 11,000 (3.5%) were called active. Roughly 4% stayed inconclusive and do not appear here. What follows is part of a selection rich in actives, with near analogues and random picks from the rest. A number with no mark means an inactive call. Calls follow the shape of the dose curve; as a rule, active = well fitted inhibition curve with a large enough effect; inconclusive = small, poorly fitted or top-dose-only effect, or another doubt; inactive = no such curve, though single readings can be large or run the other way. Potency is read from the fitted curve at half-maximal effect.",
  "data": [
    {"biological_target": "4'-phosphopantetheinyl transferase ffp (Bacillus subtilis) (UniProt Q9F4F7)", "test": "qHTS Assay for Inhibitors of Bacillus subtilis Sfp phosphopantetheinyl transferase (PPTase);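 also: the enzyme is Sfp with the accession as filed and its product quenches rhodamine fluorescence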;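 as to largest response in the series, negative = inhibition: 0% = enzyme reaction without inhibitor and -100% = no enzyme wells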", "conditions": "Biochemical Sfp PPTase activity", "text": "Assay Submitter: Michael Burkart, University of California, San Diego\nScreening Center PI: Austin, C.P.\nScreening Center: NIH Chemical Genomics Center [NCGC]\nThe covalent attachment of a phosphopantetheinyl (4'-PP) arm to a variety of synthases and other proteins is a key posttranslational protein modification. The 4'-PP is installed on the proteins post-translationally from coenzyme A (CoA) on a conserved serine residue by action of phosphopantetheinyl transferase (PPTase) enzymes. Phosphopantetheinylation is essential for synthase activity, and removal of the PPTase gene precludes natural product synthesis in microorganisms, or in the case of fatty acid biosynthesis, renders the organism unviable. PPTase enzymes belong to a distinct structural superfamily. Within bacteria, these enzymes are grouped into two classes based upon primary structure, the AcpS-Type and Sfp-Type PPTases.\nSfp-type PPTases, corresponding to an activator of surfactin production in Bacillus subtilis, are responsible for modifying type I polyketide and nonribosomal peptide synthases of prokaryotes. Sfp-type PPTases are responsible for the activation of a variety of pathogen-associated virulence factors. Among these compounds are toxins such as mycolactone from Mycobacterium ulcerans, siderophores such as vibriobactin from Vibrio cholerae or mycobactin from Mycobacterium tuberculosis, as well as the mycolic acids which form the waxy cell wall of Mycobacteria. The biosyntheses of these natural products are considered attractive targets for drug design.\nIn search of small molecule Sfp-PPTase inhibitors, a fluorescence quenching assay was developed for detection of Bacillus subtilis Sfp-PPTase enzymatic activity in a miniaturized high-throughput format. The consensus ybbr acceptor peptide […] was N-terminally labeled with Black Hole Quencher-2 (BHQ-2) and used in combination with rhodamine-labeled coenzyme A as a co-substrate.\nInhibition of Sfp-PPTase was detected by recording the fluorescence intensity change over a 30-minute reaction period at a 525 nm excitation and 598 nm emission. Reagents were supplied by Michael Burkart and Timothy Foley, University of California at San Diego.\nThis BioAssay deposition is for validation of the developed Sfp-PPtase assay.\nAssay Buffer: 50 mM Hepes-Na pH 7.6, 10 mM MgCl2, 0.01% Nonidet P-40, and 0.01% BSA.\n3 uL of Sfp-PPTase enzyme (final concentration 15 nM) and 1 uL of substrate mixture (final concentration for rhodamine-CoA and BHQ-2-YbbR 5 uM and 12.5 uM, respectively) dispensed in columns 1, 2, 5 - 48. Columns 1 and 2 used to generate neutral control (uninhibited reaction)\nThree uL of reagents, consisting of buffer (in columns 3 and 4 as negative control) and Sfp-PPTase (in columns 1, 2, 5 - 48) were dispensed into 1,536-well Greiner black solid bottom plate. Compounds (23 nL) were transferred via Kalypsys pintool equipped with 1,536-pin array. The plate was incubated for 15 min at room temperature, followed by the addition of 1 uL substrate to start the reaction. The plate was then centrifuged at 1000 rpm for 15 seconds, and the fluorescence intensity recorded on a ViewLux High-throughput CCD imager (Perkin-Elmer) using standard BODIPY optics (525 nm excitation and 598 nm emission). The plate was then incubated for 30 minutes, and a second read on the ViewLux was performed. The fluorescence intensity difference over the 30-minute period was used to calculate the respective reaction rate for each well.", "units": {"largest response in the series, negative = inhibition": "%"}, "values": [
      {"smiles": "O=C(CCCn1c(SCC(=O)c2ccccc2)nc2ccccc2c1=O)NCC1CCCO1", "note": "(configuration not stated)", "largest response in the series, negative = inhibition": -21.1},
      {"smiles": "CCOC(=O)c1c(N)sc(C(C)=O)c1C", "largest response in the series, negative = inhibition": -34.1},
      {"smiles": "CCOC(=O)c1c(S(=O)(=O)Nc2cccc(Cl)c2)c(C)n(C)c1C", "largest response in the series, negative = inhibition": 17.3},
      {"smiles": "O=C(Nc1cn(-c2ccccc2)nc1-c1ccccc1)c1ccccc1", "largest response in the series, negative = inhibition": -4.06},
      {"smiles": "COC(=O)C1=C(C(=O)OC)C(c2cc([N+](=O)[O-])ccc2O)c2sc(=O)[nH]c2S1", "note": "(configuration not stated)", "Potency": "44.7 µM (active)"},
      {"smiles": "Cc1ccc(C)c2[nH]c(=O)c(CCNC(=O)c3cccs3)cc12", "largest response in the series, negative = inhibition": 6.07},
      {"smiles": "O=C(c1cc(COc2ccc(F)cc2F)on1)N1CCOCC1", "largest response in the series, negative = inhibition": 2.39},
      {"smiles": "S=c1[nH]c2ccccc2c2ccccc12", "Potency": "50.1 µM (active)"},
      {"smiles": "CCc1ccc(N(C(=O)c2csnn2)C(C(=O)NC2CCCCC2)c2cccnc2)cc1", "note": "(configuration not stated)", "largest response in the series, negative = inhibition": -9.84},
      {"smiles": "CCn1c(SCc2cccc(C(=O)O)c2)nnc1-c1ccc(Cl)cc1", "largest response in the series, negative = inhibition": 1.11},
      {"smiles": "O=C(Nc1ccccc1Cl)O/N=C(/c1ccccc1)c1ccccn1", "Potency": "79.4 µM (active)"},
      {"smiles": "COc1ccc(OCc2cc(C(=O)N3CCCC3)no2)c2ccccc12", "largest response in the series, negative = inhibition": -21.1},
      {"smiles": "Cc1cc(=O)[nH]c(SCC(N)=O)c1C#N", "largest response in the series, negative = inhibition": -20.3},
      {"smiles": "COc1ccc(CNS(=O)(=O)c2cc(-c3cc(C)no3)ccc2C(C)C)cc1", "largest response in the series, negative = inhibition": 7.48},
      {"smiles": "CCCCN(C)CCNC(=O)C1CCCN(S(=O)(=O)c2cccc3nsnc23)C1", "note": "(configuration not stated)", "largest response in the series, negative = inhibition": 11.4},
      {"smiles": "Cc1cccc(OCc2ccc(C(=O)Nc3ccc(F)cc3)cc2)c1", "largest response in the series, negative = inhibition": 10.4},
      {"smiles": "Cc1nnc(NC(=O)/C=C/c2ccco2)s1", "Potency": "11.2 µM (active)"},
      {"smiles": "CCC(=O)N(Cc1cc2cc(OC)ccc2[nH]c1=O)c1ccccc1C", "largest response in the series, negative = inhibition": 6.41},
      {"smiles": "O=C(CN1CCCCCC1)Nc1c(Cl)cc(Cl)cc1Cl", "largest response in the series, negative = inhibition": 6.16},
      {"smiles": "Cc1cc(C)nc(N/N=C/c2ccc([N+](=O)[O-])o2)n1", "Potency": "79.4 µM (active)"},
      {"smiles": "CCCS(=O)(=O)Nc1ccc(-c2cn3c(n2)SCC3)cc1", "largest response in the series, negative = inhibition": -22.5},
      {"smiles": "COc1cc(C(=S)N2CCOCC2)cc(OC)c1OC(=O)c1cc([N+](=O)[O-])cc([N+](=O)[O-])c1", "largest response in the series, negative = inhibition": 4.17},
      {"smiles": "Cc1cc(Cl)ccc1C(=O)C1CCCN(C(=O)c2nonc2C)C1", "note": "(configuration not stated)", "largest response in the series, negative = inhibition": 1.34},
      {"smiles": "CCCSc1nc2sc3c(c2c(=O)n1-c1ccc(OC)cc1)CCN(C)C3", "largest response in the series, negative = inhibition": -7.59},
      {"smiles": "Cc1cc(C)c(OCC(=O)N/N=C/c2ccco2)c(C)c1", "largest response in the series, negative = inhibition": 2.54},
      {"smiles": "CC/C=C/C(=O)N1CC2(CC(c3cccc(NC(=O)CC)c3)=NO2)C[C@H]1C(N)=O", "note": "(some centres not stated)", "largest response in the series, negative = inhibition": -8.44},
      {"smiles": "CC(=O)NCC(=O)N1CCC(n2nccc2NC(=O)CCCc2ccccc2)CC1", "largest response in the series, negative = inhibition": 13.4}
    ]}
  ]
}
